From the OligoGym collection
Also: reference of the scale not given here.

Each sequence was assayed against SSR4 (assay: pooled miR-30 sensor sort-seq; sequence = guide strand). Settings: shRNA.
For TAGTAGGAAGGGGTGATCTGGG, the sensor-assay potency score (higher = more potent) was -0.671.
TCTCAGTGGAAATGACAGCGTC showed a sensor-assay potency score (higher = more potent) of -0.63.
TCGTCGAAGAATCTAACCTCAT showed a sensor-assay potency score (higher = more potent) of -1.5.
AATCTAACCTCATAGGTGCCTG showed a sensor-assay potency score (higher = more potent) of -0.709.
AAGAATCTAACCTCATAGGTGC showed a sensor-assay potency score (higher = more potent) of 0.237.
Work on TAGATCACAAGGCCGATCGCCG yielded a sensor-assay potency score (higher = more potent) of -0.829.
TATTCCTCTGAGCCTTCCTGAG gave a sensor-assay potency score (higher = more potent) of -1.63.
Work on AAGTAGTAGATCACAAGGCCGA yielded a sensor-assay potency score (higher = more potent) of -0.597.
With TCGAGTGACAGGGAATTGTTTT the sensor-assay potency score (higher = more potent) was -0.927.
With TCAGAAGTGGTGTAGTAGGAAG the sensor-assay potency score (higher = more potent) was -1.28.

These sequences were tested against SSTR1 in the same assay as above. Settings: shRNA.
TAAATTTGTATCCTCTTAGAAG gave a sensor-assay potency score (higher = more potent) of -1.31.
TTGGTCTTTGAAAACGCGCAGT gave a sensor-assay potency score (higher = more potent) of -0.784.
TATCATTTATGTATTATCCTAA gave a sensor-assay potency score (higher = more potent) of -0.0617.
Sequence TTGGAAGTCTTCCACACTGTAG has a sensor-assay potency score (higher = more potent) of -0.86.
For TAAACAAGAAAATAACTTCTTA, the sensor-assay potency score (higher = more potent) was -0.323.
TTTAGGATGTAGATGTTGGTGG gave a sensor-assay potency score (higher = more potent) of -0.196.
With TAGATGACCATAGAGTTCCCAC the sensor-assay potency score (higher = more potent) was -0.705.
Sequence TTTTGAGATACACTGGAGCAGG has a sensor-assay potency score (higher = more potent) of -0.72.
Sequence TTAGATCTTTCTCAAGTCCAAC has a sensor-assay potency score (higher = more potent) of -1.71.
Work on TAAGGTGATCTTGCGCTCCGAG yielded a sensor-assay potency score (higher = more potent) of 0.115.
TGAGTTGTTAATGAGTTCGTGA showed a sensor-assay potency score (higher = more potent) of -0.0506.
With TTCAATAGTGATTTTAACCATT the sensor-assay potency score (higher = more potent) was -0.629.
